GSTO1 inh – GSTO1 inhibition, counter-screen for RBBP9 inhibitors | P78417 | recombinant GSTO1, activity-based probe fluorescence polarization | inhibition, % at 5.96 µM | 1.1% of 300,000 active | AID 1974;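 active = inhibition above the campaign mean inhibition plus 3 SD, cut at about 35% in these data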;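 also: 0% = GSTO1-1 with DMSO and 100% = wells lacking GSTO1-1 enzyme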
PAD4 FP inh – PAD4 (human) enzyme inhibition; AID 485272; 0.41% of 330,000 active; Q9UM07; recombinant PAD4, RCA probe fluorescence polarization; inhibition, % at 6.36 µM;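 active = percent inhibition above a cutoff equal to the mean of all tested compounds plus 3 SD, cut at about 15% in these data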;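 also: 0% = PAD4 with RCA probe and DMSO and 100% = probe without PAD4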
ZTA counter – counter-screen for EBNA-1 inhibitors: inhibitors of Epstein-Barr virus ZTA. P03206. ZTA-DNA binding, fluorescence polarization. inhibition, % at 11 µM. 0.15% of 320,000 active; in the data active = inhibition above about 33%
Target sequence (P03206 whole entry, looked up): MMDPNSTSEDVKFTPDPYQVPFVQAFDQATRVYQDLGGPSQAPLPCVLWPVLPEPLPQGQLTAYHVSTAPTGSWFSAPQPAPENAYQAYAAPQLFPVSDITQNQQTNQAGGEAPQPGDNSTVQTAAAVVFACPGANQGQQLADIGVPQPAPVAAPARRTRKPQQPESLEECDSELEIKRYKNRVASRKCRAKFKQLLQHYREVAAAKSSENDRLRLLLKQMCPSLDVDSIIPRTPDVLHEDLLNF
LYPLA2 inh – counter-screen for PME1 inhibitors: inhibitors of human LYPLA2; recombinant LYPLA2, FP-Rh probe fluorescence polarization; inhibition, % at 5.9 µM; 0.38% of 320,000 active;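 active = inhibition above the screen-wide mean plus 3 SD, limit set per campaign, cut at about 26% in these data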;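 also: 0% = LYPLA2 with DMSO and 100% = wells lacking LYPLA2 enzyme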
EBNA-1 inhibitor – blocks EBNA-1 binding to DNA; EBNA-1 DNA binding, fluorescence polarization; inhibition, % at 14.8 µM; 0.34% of 300,000 active; AID 1950; in the data active = inhibition above about 28%
LYPLA1 counter – LYPLA1 (human) inhibition in PME1 counter-screen; O75608; recombinant LYPLA1, FP-Rh probe fluorescence polarization; inhibition, % at 5.9 µM; 0.16% of 320,000 active; AID 2174;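 active = inhibition above the mean of all tested compounds plus 3 SD, set per campaign, cut at about 14% in these data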;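 also: inhibitors block serine hydrolase probe labeling of LYPLA1 so polarization falls; 0% = enzyme with DMSO and 100% = wells lacking LYPLA1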
Target sequence (O75608 whole entry, looked up): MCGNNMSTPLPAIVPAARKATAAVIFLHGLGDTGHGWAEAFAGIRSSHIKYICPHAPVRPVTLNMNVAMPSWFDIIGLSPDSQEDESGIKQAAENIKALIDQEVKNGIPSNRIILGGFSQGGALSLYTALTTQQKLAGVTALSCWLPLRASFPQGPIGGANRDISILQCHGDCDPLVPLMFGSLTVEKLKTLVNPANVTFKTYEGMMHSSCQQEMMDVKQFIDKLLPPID
GSTO1 confirm – confirmation of human GSTO1 inhibitors | shares compounds with GSTO1 inh | recombinant GSTO1, probe fluorescence polarization | inhibition, % at 5.96 µM | 54% of 2,400 active | AID 2176;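 active = inhibition above the primary screen's cutoff, its mean inhibition plus 3 SD, cut at about 35% in these data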;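 also: loss of polarization as inhibitors block binding of rhodamine sulfonate ester activity probe; 0% = GSTO1 with DMSO and 100% = wells lacking GSTO1 enzyme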
GSTO1 recomb ABPP – blocks recombinant human glutathione S-transferase omega 1; shares compounds with GSTO1 inh; recombinant GSTO1, gel ABPP SE-Rh probe fluorescence; inhibition, % at 1 µM; 30% of 130 active; AID 463110;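 active = inhibition of the enzyme GSTO1 above about 75%, limit read from the data; inactive = inhibition below that limit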
Numbers without * were called inactive. A selection: hits, their analogues and other compounds. The true share with any hit is near 1.7%.

COC(=O)C1=C(C)N(CC2CCCO2)C(=O)/C1=C\c1ccc(O)cc1 (stereo not drawn) was read as GSTO1 inh 43*, PAD4 FP inh -4, ZTA counter -2, LYPLA2 inh -2, EBNA-1 inhibitor 10, LYPLA1 counter -1 and GSTO1 confirm 1.
Screening Cc1ccccc1-c1nnnn1C1CCS(=O)(=O)C1 (stereo not drawn) returned GSTO1 inh 2, PAD4 FP inh -3, ZTA counter -7, LYPLA2 inh 5, EBNA-1 inhibitor 7 and LYPLA1 counter 5.
For Oc1ccccc1Oc1ncc(Br)c(Cl)n1 the results were GSTO1 inh 49*, PAD4 FP inh -1, ZTA counter 0, LYPLA2 inh -4, EBNA-1 inhibitor -14, LYPLA1 counter -5 and GSTO1 confirm 4.
`CC(C)(C)c1ccc(C(=O)N2CCC(C(=O)NC3CC3)CC2)cc1` gave GSTO1 inh 4, PAD4 FP inh -2, ZTA counter 2, LYPLA2 inh 4, EBNA-1 inhibitor 5 and LYPLA1 counter -3.
`Cc1cc[n+](-c2nc3ccccc3nc2C(=C=[N-])C#N)cc1` gave GSTO1 inh 47*, PAD4 FP inh -27, ZTA counter 8, LYPLA2 inh -4, EBNA-1 inhibitor 5, LYPLA1 counter -3 and GSTO1 confirm 35.
For CCN1C(=O)[C@@H]2[C@@H](c3ccc(-c4ccc5c(c4)OCO5)c(OC)c3)N3CCC[C@@]3(C(=O)OC)[C@@H]2C1=O the results were GSTO1 inh 3, PAD4 FP inh -4, ZTA counter -5, LYPLA2 inh 18, EBNA-1 inhibitor -9 and LYPLA1 counter 3.
For CCc1ccc(-c2nc(CCl)cs2)cc1 the results were GSTO1 inh 92*, PAD4 FP inh 1, ZTA counter 1, LYPLA2 inh 0, EBNA-1 inhibitor 5, LYPLA1 counter 0, GSTO1 confirm 98* and GSTO1 recomb ABPP 81*.
Cc1ccccc1Nc1cc2ccccc2c(=O)[nH]1 was read as GSTO1 inh 74*, PAD4 FP inh 59*, ZTA counter 30, LYPLA2 inh 6, EBNA-1 inhibitor 8, LYPLA1 counter 1 and GSTO1 confirm 45*.
Screening Cc1ccc(S(=O)(=O)N(CC2CO2)c2cc(Cl)ccc2Cl)cc1 (stereo not drawn) returned GSTO1 inh 85*, PAD4 FP inh 0, ZTA counter -11, LYPLA2 inh 4, EBNA-1 inhibitor 0, LYPLA1 counter 2, GSTO1 confirm 91* and GSTO1 recomb ABPP 0.
Screening Cc1ccc(-c2cc(NC(=O)CCl)n(-c3ccccc3)n2)cc1 returned GSTO1 inh 73*, PAD4 FP inh 1, ZTA counter 0, LYPLA2 inh 7, EBNA-1 inhibitor 6, LYPLA1 counter 0 and GSTO1 confirm 86*.
NS(=O)(=O)c1ccc2nc(NC(=O)Nc3ccccc3F)sc2c1 was read as GSTO1 inh -24, PAD4 FP inh -8, ZTA counter 6, LYPLA2 inh -21, EBNA-1 inhibitor 5 and LYPLA1 counter -11.
For COC(=O)C1CN(C(=O)C(C)Oc2ccc(C(C)C)cc2)c2ccccc2O1 (stereo not drawn) the results were GSTO1 inh 10, PAD4 FP inh -6, ZTA counter 2, LYPLA2 inh 0, EBNA-1 inhibitor -1 and LYPLA1 counter 4.
`C[n+]1cccc2ccc3c(c21)OC(N)=C(C#N)C3c1ccccc1` (stereo not drawn) gave GSTO1 inh 9, PAD4 FP inh -7, ZTA counter -6, LYPLA2 inh -4, EBNA-1 inhibitor 11 and LYPLA1 counter -1.
Cc1c(C(=O)c2no[n+]([O-])c2C(=O)c2cnn(C)c2C)cnn1C was read as GSTO1 inh 40*, PAD4 FP inh 6, ZTA counter -25, LYPLA2 inh 6, EBNA-1 inhibitor -11, LYPLA1 counter -1 and GSTO1 confirm 25.
Oc1ccc(/C=N/N2CCCCC2)cc1O was read as GSTO1 inh 40*, PAD4 FP inh 3, ZTA counter -6, LYPLA2 inh -4, EBNA-1 inhibitor -12, LYPLA1 counter -4 and GSTO1 confirm 8.
`Cc1ccc2[nH]c3c(c2c1)CCCC3NC(=O)CCl` (stereo not drawn) gave GSTO1 inh 93*, PAD4 FP inh -5, ZTA counter 16, LYPLA2 inh 1, EBNA-1 inhibitor 9, LYPLA1 counter 0 and GSTO1 confirm 99*.
Screening CCOC(=O)c1oc2ccc(/C=N/O)c(Cl)c2c1C returned GSTO1 inh -2, PAD4 FP inh -1, ZTA counter 1, LYPLA2 inh 3, EBNA-1 inhibitor 2 and LYPLA1 counter -2.
For Oc1ccc(-c2cn3ccccc3n2)cc1O the results were GSTO1 inh 43*, PAD4 FP inh 0, ZTA counter 4, LYPLA2 inh -4, EBNA-1 inhibitor -2, LYPLA1 counter -6 and GSTO1 confirm 4.
For Nn1c(SCC(=O)NCC2CCCO2)nnc1-c1ccco1 (stereo not drawn) the results were PAD4 FP inh 2.
`O=C(CN(C(=O)c1csnn1)c1cccc(C(F)(F)F)c1)NCc1ccc(F)cc1` gave GSTO1 inh -3, PAD4 FP inh -2, ZTA counter -3, LYPLA2 inh 5, EBNA-1 inhibitor -2 and LYPLA1 counter 2.
`COc1ccc2nc(Nc3sc4c(c3C(N)=O)CCCC4)sc2c1` gave GSTO1 inh 42*, PAD4 FP inh -57, ZTA counter -2, LYPLA2 inh -5, EBNA-1 inhibitor -1, LYPLA1 counter -6 and GSTO1 confirm 25.
For CC1CN(C(=O)c2ccc(Br)c(S(=O)(=O)N3CCOCC3)c2)CC(C)O1 (stereo not drawn) the results were PAD4 FP inh -2, ZTA counter -7, LYPLA2 inh 9 and LYPLA1 counter 4.
Screening O=C1c2cnc3ncnn3c2CC2c3ccccc3CCN12 (stereo not drawn) returned GSTO1 inh -3, PAD4 FP inh -7, ZTA counter 13, LYPLA2 inh 2, EBNA-1 inhibitor 11 and LYPLA1 counter 0.
Screening Cc1ccc(OCCn2cnc3cc([N+](=O)[O-])ccc3c2=O)cc1 returned GSTO1 inh -20, PAD4 FP inh -5, ZTA counter 1, LYPLA2 inh -2, EBNA-1 inhibitor -16 and LYPLA1 counter -3.
Screening COC(=O)CCC(=O)OC1(C)C(=O)C2=CN(CCCOC(C)C)C(c3ccc(OC)cc3)=CC2=C(Br)C1=O (stereo not drawn) returned GSTO1 inh 52*, PAD4 FP inh 9, ZTA counter -10, LYPLA2 inh -3, EBNA-1 inhibitor -3, LYPLA1 counter -4 and GSTO1 confirm 65*.
`CCc1ccc(CC(=S)N2CCOCC2)cc1` gave GSTO1 inh 6, PAD4 FP inh -1, ZTA counter -15, LYPLA2 inh 4, EBNA-1 inhibitor 5 and LYPLA1 counter -1.

Assay outcomes deposited in PubChem BioAssay by The Scripps Research Institute Molecular Screening Center.
